Screens deposited in PubChem by several laboratories.
BaF3 tox – parental Ba/F3 viability inhibition as JAK2V617F counter-screen | AID 1486 | 1.1% of 220,000 active | CellTiter-Glo ATP luminescence | inhibition, % at 5.6 µM;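 active means inhibition above a per-campaign cutoff, the mean inhibition of all tested compounds plus 3 SD, cut at about 27% in these data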
KLF5 inhibitor – inhibitors of KLF5 expression; DLD-1 KLF5 promoter-luciferase reporter, luminescence; inhibition, % at 5 µM; 0.23% of 290,000 active; AID 1700;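 active means inhibition above a per-plate limit of that plate's mean compound inhibition plus 3 SD, cut at about 60% in these data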;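 further: higher means less KLF5 promoter-driven luciferase light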
Ba/F3 V617F tox – lowers viability of Ba/F3 cells expressing EpoR and JAK2V617F; ATP luminescence; inhibition, % at 5.6 µM; 1.1% of 220,000 active; AID 1446;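 active means inhibition above the campaign mean plus 3 SD over all tested compounds, cut at about 24% in these data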;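 further: cytokine-independent growth of Ba/F3 cells driven by EpoR plus mutant JAK2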
IEC-6 cytotox – counter-screen for KLF5 inhibitors: cytotoxicity in IEC-6 cells. IEC-6 cytotoxicity, luminescence viability. inhibition, % at 5 µM. 0.78% of 290,000 active; in the data active means inhibition above about 22%
APP transl inh – APP translation inhibition | SH-SY5Y APP 5'UTR-luciferase reporter, luminescence | inhibition, % at 2 µM | 0.82% of 190,000 active | AID 1285;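 active means inhibition above a set limit, derived from the sample mean plus 3 SD, cut at about 45% in these data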
Large screens that a line does not name were inactive. Most compounds without a hit are left out; they make up all but 1.9% or so of the library.

O=C(NCc1ccco1)c1ccc([N+](=O)[O-])o1	none
Cc1ccc2nc(NNC(=O)c3ccc4c(c3)OCCO4)sc2c1	none
Cc1cc(C)n(-c2cc(Cl)cc(Cl)c2)c(=O)c1C#N	none
COC(=O)c1c(C)[nH]c(-c2csc(N)n2)c1C	BaF3 tox 51
CCCC12CN3CC(C)(CN(C1)C3c1ccc(OC)cc1)C2=O (centres undefined)	BaF3 tox 94
O=C(NC(CSCc1ccccc1)C(=O)N/N=C/c1ccc(O)cc1O)c1ccc([N+](=O)[O-])cc1 (centres undefined)	APP transl inh 50
CN1/C(=C\C(=S)NC(=O)c2ccccc2Cl)C(C)(C)c2ccccc21	BaF3 tox 63, Ba/F3 V617F tox 70
O=C(COC(=O)CC1CCCC1)Nc1cc2c(cc1Cl)C(=O)c1ccccc1C2=O	none
N#CC(Sc1ccccn1)c1ccc(Cl)cc1 (centres undefined)	BaF3 tox 53, Ba/F3 V617F tox 26
C#CCOCCOCCOCCNc1nc(N2CCN(C(=O)Cn3cc(CCCCN)nn3)CC2)nc(N2CCN(C(=O)Cn3cc(CC(C)O)nn3)CC2)n1 (centres undefined)	none
Cc1ccc(NC(=O)c2ccc(CNS(=O)(=O)c3cccc(C(F)(F)F)c3)cc2)cc1	BaF3 tox 33
CCOc1ccc(/C=C(/NC(=O)c2ccc(Cl)cc2)C(=O)O)cc1OCC	none (no result: APP transl inh)
CN(C)c1ccncc1C(=O)Nc1ccc(F)cc1F	none (no result: APP transl inh)
Cc1c(Cl)cccc1NC(=S)N=Nc1c(O)n(CN2CCOCC2)c2ccccc12	APP transl inh 46
Cc1cccc(NC(=O)/C=C/c2ccc([N+](=O)[O-])s2)c1	APP transl inh 87.8
COC(=O)C(C)NS(=O)(=O)c1ccc(NC(C)=O)cc1 (centres undefined)	IEC-6 cytotox 25.8
CCCCCCCCCCCCCCCC[n+]1cccc(C(=O)N(CC)CC)c1	BaF3 tox 62, Ba/F3 V617F tox 59
CN1C(=O)NC(NC(=O)c2ccco2)(C(F)(F)F)C1=O (centres undefined)	none
COc1cccc(C(=O)Oc2cc(C)[nH]c(=O)c2[N+](=O)[O-])c1OC	none
COCCn1c(SCC(=O)N2CCCc3ccccc32)nc2ccccc2c1=O	BaF3 tox 60
CCC(=O)N1CCc2cc(S(=O)(=O)NCCCN3CCN(Cc4ccccc4)CC3)ccc21	none
O=C(Cc1cccs1)NCc1cc(Cl)cc(Cl)c1	none (no result: BaF3 tox, Ba/F3 V617F tox, APP transl inh)
COc1ccc(S(=O)(=O)N2CCN(c3ccc4nnc(-c5ccccc5)n4n3)CC2)cc1	none
COc1ccc(-c2c[n+]3c(n2-c2ccccc2)SCC3)cc1OC	BaF3 tox 76.6, Ba/F3 V617F tox 46.2
COc1ccc(-n2c(SCC(=O)Nc3ccc([N+](=O)[O-])cc3OC)nc3ccccc32)cc1	none
COCc1nnc(NC(=O)c2ccc(S(=O)(=O)N3CCCCCC3)cc2)o1	none
Oc1c(N=NC(=S)Nc2ccccc2F)c2ccccc2n1Cc1ccccc1Cl	none
CCC(C(=O)Nc1cc(Cl)c(OC)cc1OC)c1ccccc1 (centres undefined)	none
CCN(CC)S(=O)(=O)c1ccc(C)c(NC(=O)Cc2ccc(S(=O)(=O)N3CCOCC3)s2)c1	none (no result: BaF3 tox, Ba/F3 V617F tox, APP transl inh)
CN(C)S(=O)(=O)N(CC(=O)Nc1ccccc1)c1ccccc1	none
CCOc1ccc(NC(=S)Nc2ccc(OCC)cc2)cc1	none
Cc1ccc(NC(=O)c2cc(NC(=O)c3ccco3)ccc2N2CCOCC2)cc1	none
c1ccc(CSc2nnc([C@@H]3CCCN3)o2)cc1	none
Cc1ccccc1C(=O)Nc1ccc(-c2nnc(SC(C)C(=O)O)n2C)cc1 (centres undefined)	none (no result: APP transl inh)
O=c1cc(-c2c(F)c(F)c(F)c(F)c2F)oc2ccccc12	none
CC(=O)Nc1nc2ccc(S(=O)(=O)N3CCCC3)cc2s1	none (no result: BaF3 tox, Ba/F3 V617F tox, APP transl inh)
CC1(C)N=C(N)N=C(N)N1c1ccc(F)cc1F	BaF3 tox 36, Ba/F3 V617F tox 29
N/C(=N\OC(=O)c1ccccc1[N+](=O)[O-])c1ccccn1	BaF3 tox 37
COc1ccc(N=c2cc(-c3ccc(OC)cc3)oc3ccccc23)cc1	none
COc1nc(N=C(N)N)nc2ccc(C)cc12	BaF3 tox 55.8, Ba/F3 V617F tox 54.8
C#CCn1cc(/C=N/Nc2nc3ccccc3[nH]2)c2ccccc21	IEC-6 cytotox 31
COc1cc(NC(=O)c2n[nH]c(=O)c3ccccc23)cc(OC)c1	none (no result: APP transl inh)
CCOc1ccc(N2C(=O)C(CC(=O)Nc3ccccc3)N(Cc3ccccn3)C2=S)cc1 (centres undefined)	BaF3 tox 27
C=CCn1c(NCCc2ccccc2)nc2c1c(=O)n(C)c(=O)n2C	BaF3 tox 31
Cc1nc2ccccc2n1CC(=O)NC(C)C1CC2CCC1C2 (centres undefined)	BaF3 tox 49, Ba/F3 V617F tox 40
CCOC(=O)C1=C(c2ccccc2)ON(C)C1c1ccccc1 (centres undefined)	BaF3 tox 39, Ba/F3 V617F tox 26
CCOC(=O)/C=C1/N(C)c2ccccc2C1(C)C	none (no result: APP transl inh)
CC(=O)N1CCN(c2ccccc2NC(=O)c2ccc(C#N)cc2F)CC1	BaF3 tox 90.1
COc1cccc(S(=O)(=O)Nc2ccc3sc(C)nc3c2)c1	none
COc1ccc(Oc2cc(C)c3ccccc3n2)cc1	none
Fc1ccc(-c2cc3nc(-c4ccccc4)cc(N4CCOCC4)n3n2)cc1	none
CC1=CC(C)(C)Nc2ccc(OC(=O)C(C)N3C(=O)c4ccccc4C3=O)cc21 (centres undefined)	BaF3 tox 80
Cc1ccc(NC(=O)Cc2sc(C)nc2-c2ccc(C)cc2)cc1	BaF3 tox 39
CC(C)n1cc(/C=C/c2cc[n+](C)cc2)c2ccccc21	none (no result: BaF3 tox, Ba/F3 V617F tox, APP transl inh)
O=C(O)CCCN1C(=O)/C(=C/c2ccncc2)SC1=S	none (no result: APP transl inh)
COc1ccc(-c2nc(NC(=O)CCNC(=O)c3ccco3)sc2C)cc1	BaF3 tox 27.9
CC1(C)CC(N2CCN(c3ccccc3)CC2)=CC(=[N+]2CCCC2)C1	BaF3 tox 75, Ba/F3 V617F tox 85
COc1ccccc1NC(=O)C(CC=C(Cl)Cl)C(C)=O (centres undefined)	BaF3 tox 39.1
Brc1ccc(-c2c[n+]3c(n2-c2ccccc2)SCC3)cc1	BaF3 tox 59.4, Ba/F3 V617F tox 64.0 (no result: APP transl inh)
COCCOC(=O)c1[nH]c2c(c1C)C(=O)CC(c1ccc(F)cc1)C2 (centres undefined)	none
Cn1cc(CCC(=O)NC2CC(C)(C)Cc3c2cnn3-c2ccc(F)cc2)cn1 (centres undefined)	none (no result: BaF3 tox, Ba/F3 V617F tox, APP transl inh)
O=C(NN=C1CCCC1)c1n[nH]c2c1CCC2	APP transl inh 94.0
COc1ccc(Nc2cc(C)nc3ccccc23)cc1	none
Cc1noc(C)c1C1(O)CCCCCCCCCCC1	BaF3 tox 55, Ba/F3 V617F tox 36
COc1cccc(NC(=O)c2ccc(-c3ccccc3[N+](=O)[O-])o2)c1	none
Cc1cc(=O)c(C(=O)O)nn1-c1ccc(Cl)cc1	none (no result: APP transl inh)
Cc1ccc(-n2ncc3c(NCCCN4CCCC4=O)ncnc32)c(C)c1	BaF3 tox 47.1
O=C(Cc1ccc(-c2ccccc2)cc1)NCc1ccccc1	BaF3 tox 81, Ba/F3 V617F tox 81, IEC-6 cytotox 78, APP transl inh 93
Cn1c(SCn2nnc3ccccc3c2=O)nc2ccccc2c1=O	none
COc1cc(NC(=O)c2cc3nc(-c4ccccc4)cc(-c4ccccc4)n3n2)cc(OC)c1OC	none
COc1cc(C)c(Cc2cnc(N)nc2N)cc1OC	Ba/F3 V617F tox 32.8 (no result: APP transl inh)
